According to PubChem BioAssay (NCI):
This is part of a sample that, as a whole, favours compounds with a hit. Of some 79,000 tested, about 15% had one in any assay. Values without a mark were called inactive. Calls of active or inactive are those of the source. Rule as the data show it: active = growth inhibition above about 70%; inactive = the rest.

What was measured:
[1] = NCI Yeast Anticancer Drug Screen. Data for the rad50 strain (AID 155);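 also: 0% = growth of vehicle-only cultures of the same strain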; details: S. cerevisiae rad50 strain growth inhibition, stronger effect = higher value
Procedure, shortened: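 Inhibition values express reduced yeast growth in compound-treated cultures relative to vehicle-treated controls.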

[2] = NCI Yeast Anticancer Drug Screen. Data for the mec2-1 strain (AID 157); details: S. cerevisiae mec2-1 strain, stronger effect = higher value
Procedure, shortened: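 Readout is yeast growth inhibition, normalised to vehicle-treated controls, in the mec2-1 strain exposed to compound.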

[3] = NCI Yeast Anticancer Drug Screen. Data for the sgs1 mgt1 strain (AID 161);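 also: 0% = growth of cultures given vehicle only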; details: S. cerevisiae sgs1 mgt1 strain, stronger effect = higher value
Procedure, shortened: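 Growth of a repair-deficient yeast mutant was monitored after compound treatment and expressed as inhibition relative to vehicle-treated cultures.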

[4] = NCI Yeast Anticancer Drug Screen. Data for the cln2 rad14 strain (AID 165);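 also: 0% = growth equal to vehicle treated cultures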; details: S. cerevisiae cln2 rad14 strain, stronger effect = higher value
Procedure, shortened: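 Relative to vehicle controls, growth inhibition of compound-treated cln2 rad14 yeast was recorded.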

[5] = NCI Yeast Anticancer Drug Screen. Data for the bub3 strain (AID 167); details: S. cerevisiae bub3 mutant strain, stronger effect = higher value
Procedure, shortened: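 Steps: expose the mutant yeast strain to compound; grow alongside vehicle-treated cultures; measure growth; express inhibition against the vehicle cultures.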

[6] = NCI Yeast Anticancer Drug Screen. Data for the mlh1 rad18 strain (AID 175); details: S. cerevisiae mlh1 rad18 strain growth inhibition, stronger effect = higher value
Procedure, shortened: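 Test agents were incubated with a yeast strain of defined genotype (DNA damage repair defect). Inhibition of growth was derived by comparison with vehicle-exposed cultures.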

[7] = at 5.0 µM (retest, dose inferred, filed as 0.5)
[8] = at 50.0 µM (retest, dose inferred, filed as 5.0)

| Structure (SMILES) | growth inhibition [1, 7] | growth inhibition [1, 8] | growth inhibition ([1]; at 50.0 µM) | growth inhibition [2, 7] | growth inhibition [2, 8] | growth inhibition ([2]; at 50.0 µM) | growth inhibition [3, 7] | growth inhibition [3, 8] | growth inhibition ([3]; at 50.0 µM) | growth inhibition [4, 7] | growth inhibition [4, 8] | growth inhibition ([4]; at 50.0 µM) | growth inhibition [5, 7] | growth inhibition [5, 8] | growth inhibition ([5]; at 50.0 µM) | growth inhibition [6, 7] | growth inhibition [6, 8] | growth inhibition ([6]; at 50.0 µM) |
| --- | --- | --- | --- | --- | --- | --- | --- | --- | --- | --- | --- | --- | --- | --- | --- | --- | --- | --- |
| CCOC1=C(c2ccccc2)Sc2ccc(C)cc2C1c1ccc(C)cc1 (centres undefined) | 15% | 35% | 60.2% | 0% | 76% (active) | 78.2% (active) | 10% | 81% (active) | 95.3% (active) | -4% | 51% | 13.1% | -3% | 61% | 90% (active) | -2% | 81% (active) | 82.9% (active) |
| CC(C)CC(C(=O)SCC(C)N1CCCC1)c1ccccc1 (centres undefined) | 0% | 35% | 48% | 8% | 33% | 36.1% | 26% | 56% | 49.6% | 12% | 43% | 71.4% (active) | 15% | 59% | 51.8% | 11% | 37% | 59.2% |
| COc1ccc(N=Nc2ccc(O)cc2)cc1 | 7% | 40% | 96.5% (active) | -5% | 62% | 96% (active) | 2% | 16% | 97.5% (active) | 7% | 59% | 92% (active) | -22% | 88% (active) | 96.4% (active) | 8% | 65% | 97% (active) |
| O=S(c1ccccc1)c1c(Cl)c(Cl)nc(Cl)c1Cl (centres undefined) | 97% (active) | 99% (active) | 99.2% (active) | 99% (active) | 99% (active) | 99.6% (active) | 99% (active) | 99% (active) | 99.5% (active) | 95% (active) | 99% (active) | 99.6% (active) | 98% (active) | 99% (active) | 99.5% (active) | 99% (active) | 99% (active) | 99.5% (active) |
| O=Cc1cc2ccccc2cc1C=O | 88% (active) | 96% (active) | 86% (active) | 94% (active) | 97% (active) | 87.3% (active) | 84% (active) | 96% (active) | 87.2% (active) | 87% (active) | 95% (active) | 88.8% (active) | 94% (active) | 96% (active) | 86.5% (active) | 93% (active) | 95% (active) | 86.2% (active) |
| COc1cccc2c1C(=O)c1c(O)c3c(c(O)c1C2=O)C[C@@](O)(/C(C)=N\NC(N)=O)C[C@@H]3OC1CC(N)C(O)C(C)O1 (some centres undefined) | 30% | 83% (active) | 88.8% (active) | 52% | 34% | 43.8% | 6% | 30% | 36.9% | 7% | 30% | 1.5% | 6% | 45% | 35.6% | 8% | 7% | 57% |
| CCC(COS(=O)(=O)c1ccc(C)cc1)(COS(=O)(=O)c1ccc(C)cc1)COS(=O)(=O)c1ccc(C)cc1 | 3% | 0% | 13.7% | -3% | 0% | 4.35% | -17% | -38% | 42% | 3% | 14% | 57.9% | 3% | 10% | 21.6% | -35% | -40% | 25.8% |
| Clc1ccc(SSN2CCOCC2)cc1 | 7% | 84% (active) | 98.5% (active) | -2% | 80% (active) | 98.9% (active) | 1% | 98% (active) | 98.9% (active) | -2% | 40% | 61.3% | 4% | 92% (active) | 98.5% (active) | 0% | 96% (active) | 97.2% (active) |
| CC(C)CCSc1ncnc2nc[nH]c12 | 1% | 6% | 48.1% | -5% | 3% | 53.5% | -1% | 1% | 63% | -4% | 9% | 29.8% | -2% | 8% | 73.5% (active) | -1% | 6% | 33.8% |
| Cc1ccc(N2C(N)=C(C#N)C(C#N)(C#N)C2c2ccccc2)cc1 (centres undefined) | 22% | 70% (active) | 31.1% | 26% | 82% (active) | 38.1% | 20% | 51% | 55% | 14% | 41% | 24.4% | 25% | 50% | 64.7% | 25% | 88% (active) | 90.5% (active) |
| COc1ccc(/C(Cl)=C(\C=O)c2ccc(Cl)c(Cl)c2)cc1 | 2% | 49% | 99% (active) | 8% | 70% (active) | 98.9% (active) | 13% | 85% (active) | 99.3% (active) | -10% | 55% | 92.5% (active) | 41% | 82% (active) | 97.8% (active) | 27% | 79% (active) | 98.2% (active) |
| CC1SC2(C(=O)Nc3ccc(Br)cc32)N(c2ccc(Cl)cc2)C1=O (centres undefined) | 13% | 99% (active) | 50.4% | 2% | 99% (active) | 99.5% (active) | -2% | 98% (active) | 56.1% | -3% | 95% (active) | 90.8% (active) | 15% | 99% (active) | 96.9% (active) | 10% | 99% (active) | -8.55% |
| Cc1ccccc1NCc1ccccc1Cl | -141% | 98% (active) | 99% (active) | -55% | 99% (active) | 99.5% (active) | -66% | 99% (active) | 98.5% (active) | -83% | 99% (active) | 99% (active) | -65% | 99% (active) | 99.5% (active) | -105% | 98% (active) | 96.7% (active) |
| CCCCCCCNC1CCCc2cc(OC)ccc21 (centres undefined) | 40% | 56% | 85.5% (active) | 22% | 31% | 70.5% (active) | 28% | 64% | 84.2% (active) | 28% | 54% | 72.5% (active) | 21% | 35% | 69.8% | 20% | 60% | 71.2% (active) |
| O=Cc1ccc(O)cc1O | 8% | 24% | 58.5% | 8% | 16% | 29.6% | 7% | 15% | 25.8% | 4% | 14% | -38.6% | 7% | 10% | 55.4% | 1% | 13% | 59% |
| O=C1c2ccccc2C(=O)C2(C(c3ccccc3)c3ccccc3)N=NCC12 (centres undefined) | -5% | 15% | 4.15% | -1% | -7% | 11.9% | 0% | 18% | 7.95% | 5% | 5% | -7.15% | 27% | 42% | 30.1% | 13% | 21% | 12.2% |
| CCCCC(CC)(COC(C)=O)COC(C)=O | -3% | 0% | 7% | 1% | 2% | 12.7% | 3% | -1% | 2.6% | 2% | 5% | 42.5% | 4% | 4% | -2% | 1% | -1% | -16.7% |
| C#CCCOC(=O)CC1=C(C)/C(=C/c2ccc(S(C)=O)cc2)c2ccc(F)cc21 (centres undefined) | 23% | 88% (active) | 84.3% (active) | 18% | 84% (active) | 90.2% (active) | 65% | 73% (active) | 88% (active) | 43% | 41% | 85.2% (active) | 51% | 85% (active) | 86.4% (active) | 21% | 83% (active) | 85.9% (active) |
